Compound activity: PubChem, University of Kansas High Throughput Screening Laboratory
Most compounds without a hit are left out; they make up all but 3.5% or so of the library.
mHTT CaM bind = disrupts binding of mutant huntingtin to calmodulin | inhibition, % at 15 µM | hit rate 3.6% among 190,000 | AID 1671202 | AlphaScreen His-mHTT/GST-CaM binding, luminescence;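 further: 0% = both proteins with DMSO and 100% = one protein alone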
Target sequence (P42858 whole entry, looked up, stated change not applied): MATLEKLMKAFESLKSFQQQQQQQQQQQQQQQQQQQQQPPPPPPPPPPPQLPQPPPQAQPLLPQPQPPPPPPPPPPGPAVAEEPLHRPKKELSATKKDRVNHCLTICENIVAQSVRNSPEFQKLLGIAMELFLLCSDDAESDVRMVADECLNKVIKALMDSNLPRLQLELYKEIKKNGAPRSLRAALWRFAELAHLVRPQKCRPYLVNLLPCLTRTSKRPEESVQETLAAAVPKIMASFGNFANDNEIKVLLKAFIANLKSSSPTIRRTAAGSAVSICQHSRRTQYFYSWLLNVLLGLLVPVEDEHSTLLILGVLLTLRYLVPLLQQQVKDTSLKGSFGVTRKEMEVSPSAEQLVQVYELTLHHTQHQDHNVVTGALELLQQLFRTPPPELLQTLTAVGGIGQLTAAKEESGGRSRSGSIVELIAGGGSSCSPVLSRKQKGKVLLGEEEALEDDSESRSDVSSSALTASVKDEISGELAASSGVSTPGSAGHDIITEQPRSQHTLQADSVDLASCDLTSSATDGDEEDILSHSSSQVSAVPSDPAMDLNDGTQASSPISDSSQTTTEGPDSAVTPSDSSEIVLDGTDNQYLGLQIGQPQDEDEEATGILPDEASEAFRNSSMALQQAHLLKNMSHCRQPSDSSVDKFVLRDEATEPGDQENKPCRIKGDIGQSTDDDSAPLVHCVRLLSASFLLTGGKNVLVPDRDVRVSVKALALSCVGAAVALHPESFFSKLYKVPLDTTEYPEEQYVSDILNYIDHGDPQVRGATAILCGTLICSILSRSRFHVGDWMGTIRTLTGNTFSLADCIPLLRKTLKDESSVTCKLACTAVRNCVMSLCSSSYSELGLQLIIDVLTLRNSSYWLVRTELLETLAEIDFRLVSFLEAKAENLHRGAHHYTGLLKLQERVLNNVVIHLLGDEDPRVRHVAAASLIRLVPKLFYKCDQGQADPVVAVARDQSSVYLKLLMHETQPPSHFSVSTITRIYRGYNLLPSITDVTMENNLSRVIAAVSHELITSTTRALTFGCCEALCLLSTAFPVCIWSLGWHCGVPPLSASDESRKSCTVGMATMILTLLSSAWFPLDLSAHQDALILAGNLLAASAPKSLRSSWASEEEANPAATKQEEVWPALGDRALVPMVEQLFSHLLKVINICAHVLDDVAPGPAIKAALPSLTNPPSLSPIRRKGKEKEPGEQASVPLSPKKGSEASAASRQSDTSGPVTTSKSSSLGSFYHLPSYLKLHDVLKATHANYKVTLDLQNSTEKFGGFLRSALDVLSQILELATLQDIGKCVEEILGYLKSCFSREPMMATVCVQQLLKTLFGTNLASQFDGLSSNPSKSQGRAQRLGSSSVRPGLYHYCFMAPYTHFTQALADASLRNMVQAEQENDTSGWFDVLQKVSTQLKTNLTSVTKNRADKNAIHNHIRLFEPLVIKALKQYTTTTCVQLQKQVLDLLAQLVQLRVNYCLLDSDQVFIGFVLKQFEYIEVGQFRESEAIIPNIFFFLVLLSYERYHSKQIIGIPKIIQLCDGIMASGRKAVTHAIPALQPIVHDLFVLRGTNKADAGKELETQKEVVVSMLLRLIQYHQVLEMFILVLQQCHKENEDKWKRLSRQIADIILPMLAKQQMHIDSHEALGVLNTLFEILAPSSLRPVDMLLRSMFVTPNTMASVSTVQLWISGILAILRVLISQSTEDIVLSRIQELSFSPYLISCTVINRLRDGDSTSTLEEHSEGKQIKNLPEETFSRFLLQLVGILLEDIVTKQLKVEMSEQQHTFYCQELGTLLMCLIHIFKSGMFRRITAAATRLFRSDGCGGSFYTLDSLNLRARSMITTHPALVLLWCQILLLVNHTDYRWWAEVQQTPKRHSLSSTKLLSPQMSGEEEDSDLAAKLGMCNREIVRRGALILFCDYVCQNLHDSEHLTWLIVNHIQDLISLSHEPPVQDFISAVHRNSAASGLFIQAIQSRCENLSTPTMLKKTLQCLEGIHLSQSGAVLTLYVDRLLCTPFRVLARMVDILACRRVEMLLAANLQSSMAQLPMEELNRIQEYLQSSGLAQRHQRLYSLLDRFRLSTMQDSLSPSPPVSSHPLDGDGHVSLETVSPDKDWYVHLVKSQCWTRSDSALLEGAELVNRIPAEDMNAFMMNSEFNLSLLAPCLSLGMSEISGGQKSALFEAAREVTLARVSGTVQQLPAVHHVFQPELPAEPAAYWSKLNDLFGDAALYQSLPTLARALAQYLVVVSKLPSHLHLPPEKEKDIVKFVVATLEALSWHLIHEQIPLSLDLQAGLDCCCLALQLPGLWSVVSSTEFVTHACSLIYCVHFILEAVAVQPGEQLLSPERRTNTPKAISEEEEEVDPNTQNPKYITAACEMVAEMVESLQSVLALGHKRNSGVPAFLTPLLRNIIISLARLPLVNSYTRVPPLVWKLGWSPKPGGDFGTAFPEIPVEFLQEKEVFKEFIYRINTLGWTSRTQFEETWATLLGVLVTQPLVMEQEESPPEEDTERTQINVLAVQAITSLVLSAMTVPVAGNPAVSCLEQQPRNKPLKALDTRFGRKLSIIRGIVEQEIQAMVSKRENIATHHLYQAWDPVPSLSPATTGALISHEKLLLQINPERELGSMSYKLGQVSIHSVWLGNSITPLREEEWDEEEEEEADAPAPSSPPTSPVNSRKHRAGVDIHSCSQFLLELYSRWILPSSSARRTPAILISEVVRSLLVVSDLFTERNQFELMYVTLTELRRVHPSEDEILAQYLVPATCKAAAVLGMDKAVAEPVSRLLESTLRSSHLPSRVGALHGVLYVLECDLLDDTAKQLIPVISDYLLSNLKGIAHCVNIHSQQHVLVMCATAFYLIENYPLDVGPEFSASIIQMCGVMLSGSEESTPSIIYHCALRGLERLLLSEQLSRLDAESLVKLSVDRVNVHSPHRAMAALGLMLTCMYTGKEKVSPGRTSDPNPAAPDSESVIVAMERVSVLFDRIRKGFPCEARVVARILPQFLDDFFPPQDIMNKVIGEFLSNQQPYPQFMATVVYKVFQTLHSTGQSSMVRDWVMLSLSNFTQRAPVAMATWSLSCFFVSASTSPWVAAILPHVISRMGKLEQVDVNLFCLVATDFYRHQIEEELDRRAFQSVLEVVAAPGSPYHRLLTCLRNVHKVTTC
Pf apPOL inh = Pf-apPOL DNA polymerase inhibition. inhibition, % at 10 µM. AID 1794808. hit rate 0.25% among 210,000. Recombinant Pf-apPOL, molecular beacon fluorescence, 1.5 h
An asterisk follows results filed as active; i = inactive; x = no result given; + = active, no number; ! = not active in a repeat. No stated cut-off is given here; in the data, active means inhibition above about 50%; inactive means the rest.

SMILES	mHTT CaM bind	Pf apPOL inh
CNC(=O)c1cc2c(=O)n3cc(C)ccc3nc2n(Cc2ccco2)c1=N	0	15
COc1ccccc1-c1nnc(NC(=O)c2ccc3c(c2)CCCC3)o1	-2	-6
CCC(=O)NCCc1csc(C2CCN(C(=O)NC3CCCC3)CC2)n1	-5	-2
COc1ccc(NCc2ccc(Cl)cc2Cl)cc1OC	45	-4
Cc1cccc(NC(=O)C2CCN(c3ncc(-c4ccccc4)cn3)CC2)c1	-8	1
CC1=NN(c2nc(-c3ccccc3)cs2)C(=O)/C1=C/c1ccc(C)s1	3	-9
CCN1C(=O)/C(=C/c2c(N3CCCC3)nc3c(C)cccn3c2=O)SC1=S	8	x
COc1cc(Br)c(CNCc2ccc3c(c2)OCO3)cc1OC	-3	-2
CC(C)CC(C(=O)Nc1nc2ccccc2s1)N1C(=O)c2ccccc2C1=O (stereo not given)	99*	26
Cc1cc(C)nc(SCCCCSc2nc(C)cc(C)n2)n1	-7	-6
COCCCNC(=O)C1CCN(Cc2cc3ccccc3n2Cc2ccccc2)CC1	93*	3
O=C(c1cc(F)ccc1F)N1CCC(CCOCc2ccc(F)cc2)CC1	-21	-8
Cc1ccc2c(c1)C(=O)NC1(CCN(C(=O)NC3CCCCC3)CC1)N2C	0	0
COc1cccc2c1OC1(CCCCC1)N1N=C(c3ccc(C)o3)CC21 (stereo not given)	80*	-17
O=C(CSc1nn2c(SCC(=O)c3cccs3)nnc2s1)c1cccs1	17	5
COc1ccccc1N1CCN(S(=O)(=O)c2ccc(OC)c([N+](=O)[O-])c2)CC1	14	-5
CCCN1C(=O)Cc2cc(C(=O)N3CCN(c4ccccc4C)CC3)ccc21	55*	-2
CCSc1ccsc1C1C(C#N)=C(N)N(c2ccccc2)C2=C1C(=O)CCC2 (stereo not given)	15	-2
O=C(Nc1ccc(OC(F)(F)F)cc1)OCc1cc(-c2ccc(Cl)cc2)oc1C(F)(F)F	x	-2
COc1cccc(/C=C2/C(=O)N(c3ccccc3)N=C2C)c1O	73*	-2
Cc1ccc(CNC(=O)C2(C)CCCN(C(=O)Nc3ccc(C)c(C)c3)C2)cc1 (stereo not given)	-7	2
O=C(NCCN1CCCC1)c1cn2cc(-c3cccc(C(F)(F)F)c3)ccc2n1	17	3
Cc1ccc(C(=O)Nc2ccc(F)cc2)c(Cl)c1	1	-1
Cc1cc(C)cc(N2CCC(NC(=O)c3ccsc3)C2=O)c1 (stereo not given)	-6	-1
COc1ccc(OC)c(C2C=C(c3ccc(Cl)cc3)Nc3nnnn32)c1 (stereo not given)	17	0
SMILES	mHTT CaM bind	Pf apPOL inh
Cn1nc(-c2nc(-c3ccccc3F)no2)c2c1CCN(C(=O)c1ccccn1)C2	4	-2
COc1ccccc1C1CC(c2cccc(C)c2)=NN1C(=O)CN1CCCCC1 (stereo not given)	45	-2
Cc1ccc(C2=NN(C(=O)CN3CCC(C(N)=O)CC3)C(c3ccccc3)C2)c(C)c1 (stereo not given)	56*	-2
O=C(O)CC(C(=O)O)c1c[nH]c2ccccc12 (stereo not given)	2	-11
COc1cc(NC(=O)CCC2CCCCC2)cc(OC)c1OC	10	-21
CC(C)NC(=O)c1ccc(OCC2CCN(C(=O)C(C)C)CC2)cc1	8	-2
CCCN1CCN(c2ncc3c(n2)CCN(Cc2ccc(N(C)C)cc2)C3)CC1	53*	-4
CCN1C=C(Cc2ccccc2C)C2=C(C1)C(c1ccccc1C)C(C#N)=C(N)O2 (stereo not given)	64*	-5
O=C(c1ccc(Cl)c(Cl)c1)N1CCC(=O)N([C@H](COCc2cccc(C(F)(F)F)c2)Cc2ccccc2)CC1	100*	-4
O=C(CN1CCC(c2nc(-c3ccccc3Cl)no2)CC1)Nc1ccccc1Cl	-15	-6
CCn1c(-c2ccccc2)c(C)sc1=Nc1cccc([N+](=O)[O-])c1	57*	3
CCCOc1ccc(C2C(C(=O)Nc3ccccc3OC)=C(C)Nc3nnnn32)cc1OC (stereo not given)	-5	1
COc1ccccc1N1C(=N)S/C(=C\c2ccc(Br)c([N+](=O)[O-])c2)C1=O	57*	-8
CC(=O)NC(c1ccc(C)cc1)c1cc(Cl)c2cccnc2c1O (stereo not given)	100*!	2
NNC(=O)c1nonc1N	-3	x
COc1ccc(C)cc1NC(=O)c1cc(S(=O)(=O)NCCc2ccccc2)ccc1F	64*	-4
Cc1cccc(N(CC(=O)Nc2ccccc2Cl)S(=O)(=O)c2ccccc2)c1C	-8	-8
COc1ccc(/C=C2\SC(=O)N(Cc3ccc(Cl)cc3)C2=O)c(OC)c1	5	1
Cc1ccc(CNC(=O)c2cnn3c(C)c(Cc4cccc(Br)c4)c(C)nc23)cc1	6	-6
COc1ccc(C2/C=C\CN(CC3CC3)[C@@H](Cc3ccccc3)C(=O)N2Cc2ccc(F)cc2)cc1 (stereo not given in full)	42	-1
N#Cc1c(N=Cc2ccco2)sc2c1CCCC2	11	x
Cc1cc([N+](=O)[O-])ccc1NC1OC(CO)C(O)C1O (stereo not given)	0	0
COc1cccc(C(=O)N2CCc3c(nc4cc(-c5ccccc5)[nH]n4c3=O)C2)c1OC	66*	5
CC1=CC(=O)C=C/C1=N\OC1=C(O/N=C2\C=CC(=O)C=C2C)C(=O)c2ccccc2C1=O	+	6
O=C(NCCN1CCCCC1)c1cc2n(n1)CCCN(Cc1ccccc1)C2=O	-7	-6
SMILES	mHTT CaM bind	Pf apPOL inh
O=C(NC1CCN(c2nnc3ccc(C(F)(F)F)cn23)CC1)c1ccncc1	5	-4
Cc1cccc(NC(=O)N2CCC3(CC2)Nc2cc(F)ccc2-n2cccc23)c1C	40	-3
CC1=C(C(=O)Nc2cccc(C(F)(F)F)c2)C2(CCCCCC2)OC1=O	98*	-2
CC1=C(C(=O)Nc2ccc(CN3CCC(C)CC3)cc2)C2(CCCCCC2)OC1=O	-5	0
O=C(C1CC(=O)N(c2ccc3c(c2)CCN3C(=O)C2CC2)C1)N1CCC2(CC1)OCCO2 (stereo not given)	8	4
CC(=O)Nc1cccc(N2CC(C(=O)Nc3nc4ccc(Cl)cc4s3)CC2=O)c1 (stereo not given)	53*	-1
O=C1Nc2ccc(Br)cc2/C1=C/c1cccc(Cl)c1	40	3
CC(=O)Nc1cccc(N2CC(C(=O)Nc3cccc(C)c3C)CC2=O)c1 (stereo not given)	17	-2
COc1ccc2sc(N(Cc3ccccn3)C(=O)CSCc3ccccc3)nc2c1	-8	-7
Cc1cc(C)cc(C(=O)NCc2[nH]nc3ccccc23)c1	-1	-2
CC(=O)N1CCN(CC(=O)N2N=C(c3ccc(C)c(C)c3)CC2c2ccccc2)CC1 (stereo not given)	47	4
Cc1ccc(NC(=O)Cn2nc(N(C)C)c3ccccc3c2=O)cc1	-2	0
COc1ccccc1NC(=O)C1CCCN(c2cnn(C)c(=O)c2)C1 (stereo not given)	2	0
CN1CCN(c2nc(-c3ccccc3F)nc3ccccc23)CC1	-3	-4
Cc1ccc(CN2C(=O)NC3(CCN(C(=O)Cc4ccc(F)cc4)CC3)C2=O)cc1	11	-5
COc1ccccc1NC(=O)c1c(NC(=O)c2ccccc2Cl)sc2c1CCC2	-4	2
Cc1ccc2nc(-c3cc(N=Cc4cccc([N+](=O)[O-])c4)ccc3O)[nH]c2c1	55*	4
O=[N+]([O-])c1cc(F)c(N2CCCC2)cc1N1CCCCCC1	79*	-4
CCN(CC)c1cc2c(c3c1ccn3C)C1CCC2O1 (stereo not given)	5	2
